{
  "source": "PubChem BioAssay (EPA / NIEHS)",
  "note": "Results filed as inconclusive are left out. Active and inactive are the calls of the source. Rule for the calls, unless noted: active = hit-call score of the fitted dose curve at least 0.9, where 1 is the maximum; inactive = score below 0.9.",
  "data": [
    {"test_system": "SRD5A2 (gene 6716)", "assay": "CCTE_Deisenroth_5AR_NBTE_ratio: CCTE's 5alpha-reductase NanoBRET Target Engagement Assay - Ratio, Deisenroth Lab (AID 2284322)", "conditions": "actives raise or lower the signal", "procedure,_shortened": "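Reverse-transfect HEK293T with pNLF1-C-SRD5A2, express 20 h. Pre-incubate cells with chemical 3 h (8-point series, 10 nM - 29.9 uM, duplicate). Add testosterone tracer, 2 h more. Add substrate/inhibitor, read donor and acceptor emission.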", "values": [
      {"smiles": "CCC[CH2][Sn]([CH2]CCC)([CH2]CCC)[O]C(=O)c1ccccc1", "AC50": "10 µM (active)"},
      {"smiles": "O=C1C(Cl)=C(Cl)C(=O)c2ccccc21", "outcome": "inactive"},
      {"smiles": "C[C@@H]1C[C@@H]([C@H](O)CC2CC(=O)NC(=O)C2)C(=O)[C@@H](C)C1", "AC50": "0.0871 µM (active)"},
      {"smiles": "CCN1CCC2(CC1)COc1cc3c(cc12)N(C(=O)c1ccc(-c2ccc(-c4nnc(C)o4)cc2C)cc1)CC3", "AC50": "5.8 µM (active)"},
      {"smiles": "O=C(OC1CCCCC1)c1ccccc1C(=O)OC1CCCCC1", "outcome": "inactive"},
      {"smiles": "CC(=O)[O][Hg][c]1ccccc1", "AC50": "50 µM (active)"},
      {"smiles": "O=C(Nc1ccc2[nH]ccc2c1)c1cc2cc(F)ccc2n1Cc1cccc(F)c1", "AC50": "3.93 µM (active)"},
      {"smiles": "C[C@H]1CCCC(=O)CCC/C=C/c2cc(O)cc(O)c2C(=O)O1", "outcome": "inactive"},
      {"smiles": "CCOP(=S)(OCC)Oc1nc(Cl)c(Cl)cc1Cl", "outcome": "inactive"},
      {"smiles": "CCC1(c2ccc(N)cc2)CCC(=O)NC1=O", "note": "(configuration not stated)", "outcome": "inactive"},
      {"smiles": "O=[N+]([O-])c1ccc(O)c([N+](=O)[O-])c1", "AC50": "64.9 µM (active)"},
      {"smiles": "N#CN=C(N)N", "outcome": "inactive"},
      {"smiles": "CC(C)(c1ccc(OCC2CO2)cc1)c1ccc(OCC2CO2)cc1", "note": "(configuration not stated)", "outcome": "inactive"},
      {"smiles": "c1cc[c]([Hg][c]2ccccc2)cc1", "outcome": "inactive"},
      {"smiles": "O=C(O)C(F)(F)C(F)(F)C(F)(F)C(F)(F)C(F)(F)C(F)(F)C(F)(F)C(F)(F)C(F)(F)C(F)(F)F", "outcome": "inactive"},
      {"smiles": "C=C(C)C(=O)[O][Sn]([CH2]CCC)([CH2]CCC)[CH2]CCC", "AC50": "4.42 µM (active)"}
    ]},
    {"test_system": "not listed separately", "assay": "TAMU_PeakParms_SingleDonor1434_Asystole: Texas A&M University (TAMU) 1.5-hr Human Induced Pluripotent Stem Cell (iPSC)-derived Cardiomyocytes Calcium (Ca+2) Flux Assay for Cardiotoxicity: Asystole (quiescence of beating) (AID 2284328; active = hit-call score of the fitted dose curve at least 0.9, where 1 is the maximum)", "conditions": "not given", "procedure,_shortened": "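Donor 1434 iPSC-cardiomyocytes exposed 90 min at 37C, 5% CO2, to 0.2, 1, 10 and 100 uM in 0.5% DMSO. Ca2+ dye fluorescence gave average peak frequency; POD is EC95, a 95% beat-rate drop versus controls.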", "values": [
      {"smiles": "CCOP(=S)(OCC)Oc1nc(Cl)c(Cl)cc1Cl", "outcome": "inactive"},
      {"smiles": "CC(C)(C)c1cc(O)ccc1O", "outcome": "inactive"},
      {"smiles": "Oc1cccc2cccnc12", "outcome": "inactive"},
      {"smiles": "ClC(Cl)=C(Cl)C(Cl)=C(Cl)Cl", "outcome": "inactive"}
    ]},
    {"test_system": "not listed separately", "assay": "CCTE_Mundy_HCI_iCellGluta_NOG_NeuronCount: CCTE's Neurite Outgrowth Assay in iCellGluta cells for Neuron Count, Mundy Lab (AID 2284340; active = hit-call score of the fitted dose curve at least 0.9, where 1 is the maximum;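 note: cells fixed about 48 h after compound addition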)", "conditions": "not given", "procedure,_shortened": "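Neuron count read by automated high-content imaging of Hoechst 33342 and betaIII-tubulin/Alexa Fluor-488 labelling in human iPSC glutamatergic neurons. Activity fitted relative to DMSO.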", "values": [
      {"smiles": "O=C(O)C(F)(F)C(F)(F)C(F)(F)C(F)(F)C(F)(F)C(F)(F)F", "outcome": "inactive"},
      {"smiles": "COP(=O)(OC)O/C(=C\\Cl)c1cc(Cl)c(Cl)cc1Cl", "AC50": "51.5 µM (active)"},
      {"smiles": "O=C1C2(Cl)C3(Cl)C4(Cl)C(Cl)(Cl)C5(Cl)C3(Cl)C1(Cl)C5(Cl)C24Cl", "note": "(configuration not stated)", "AC50": "17.9 µM (active)"},
      {"smiles": "C=C(C)C(=O)[O][Sn]([CH2]CCC)([CH2]CCC)[CH2]CCC", "AC50": "0.202 µM (active)"}
    ]},
    {"test_system": "not listed separately", "assay": "CCTE_Mundy_HCI_iCellGluta_NOG_NeuriteCount: CCTE's Neurite Outgrowth Assay in iCellGluta cells for Neurite Count, Mundy Lab (AID 2284342; active = hit-call score of the fitted dose curve at least 0.9, where 1 is the maximum;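 note: chemical exposure about 48 hours starting 2 hours after plating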)", "conditions": "not given", "values": [
      {"smiles": "COP(=O)(OC)O/C(=C\\Cl)c1cc(Cl)c(Cl)cc1Cl", "AC50": "51.5 µM (active)"},
      {"smiles": "O=C1C2(Cl)C3(Cl)C4(Cl)C(Cl)(Cl)C5(Cl)C3(Cl)C1(Cl)C5(Cl)C24Cl", "note": "(configuration not stated)", "AC50": "21.6 µM (active)"},
      {"smiles": "C=C(C)C(=O)[O][Sn]([CH2]CCC)([CH2]CCC)[CH2]CCC", "AC50": "0.188 µM (active)"}
    ]}
  ]
}
